# Most compounds without a hit are left out; they make up all but 22% or so of the library.
# CYP2C19 act = activators of human cytochrome P450 2C19; activation factor at 5 µM; recombinant CYP2C19, luciferin-H EGE luminescence; active compounds read high; 0 = fully inhibited enzyme, 1 = untreated enzyme; 96,000 tested, under 10 active; P33261;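 active means activation factor of at least 2 at 5 µM in the primary screen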
# Target sequence (P33261 whole entry, looked up): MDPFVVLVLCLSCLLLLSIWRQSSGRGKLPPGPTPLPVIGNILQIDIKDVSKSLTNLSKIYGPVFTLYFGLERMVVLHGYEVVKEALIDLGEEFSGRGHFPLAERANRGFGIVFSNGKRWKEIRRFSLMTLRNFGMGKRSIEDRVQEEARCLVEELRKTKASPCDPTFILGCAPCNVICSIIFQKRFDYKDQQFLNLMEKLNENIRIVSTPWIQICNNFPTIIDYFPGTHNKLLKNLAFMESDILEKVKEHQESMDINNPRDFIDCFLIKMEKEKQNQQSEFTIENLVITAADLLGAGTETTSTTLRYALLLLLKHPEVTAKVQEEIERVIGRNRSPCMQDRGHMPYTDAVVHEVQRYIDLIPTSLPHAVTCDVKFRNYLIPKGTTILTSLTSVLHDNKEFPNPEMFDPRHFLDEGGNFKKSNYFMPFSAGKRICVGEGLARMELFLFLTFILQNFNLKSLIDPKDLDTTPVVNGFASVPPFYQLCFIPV
# CYP2C9 inhib = blocks human cytochrome P450 2C9 | P11712 | CYP2C9 Supersomes, luciferin-H conversion, luminescence | inhibition, % at 5 µM | actives 20% (n = 96,000) | AID 777;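 active means blocking of liver enzyme CYP2C9 beyond about 50% at 5 µM, limit read from the data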
# CYP2C9 activ = activators of human CYP2C9; recombinant CYP2C9, luciferin-H conversion, luminescence; active compounds read high; factor 1 = untreated enzyme, 0 = blocked; activation factor at 5 µM; actives 1.4% (n = 96,000);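 active means activation factor of 2 or more for CYP2C9 at a 5 µM dose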
# Measles CPE = protection of cells from measles virus; protection (pct of control), % at 4 µM; actives 1.5% (n = 140,000); Measles virus-infected cells, CPE protection, absorbance; in the data active means protection mostly above about 24%, no sharp cut-off; inactive means mostly below about 26%
# CYP2C19 inhib = blocks human cytochrome P450 2C19; AID 778; CYP2C19 Supersomes, luciferin-H EGE luminescence, 30 min; actives 21% (n = 96,000); P33261; inhibition, % at 5 µM;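 active means CYP2C19 inhibition above a set limit at 5 µM in the primary screen, cut at about 50% in these data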
# A number is an active result; - = inactive; . = no result shown.
SMILES,CYP2C19 act,CYP2C9 inhib,CYP2C9 activ,Measles CPE,CYP2C19 inhib
Cc1ccc(S(=O)(=O)N2CCN(C)CC2)c(C)c1N(C)S(=O)(=O)c1ccc(Cl)cc1,-,-,-,-,67
CC(=O)Nc1ccc(NC(=O)COc2ccc(Br)cc2C)cc1,.,.,.,-,.
CCc1nc(N2CCN(C(=O)c3ccco3)CC2)c2c3c(sc2n1)CCCC3,-,-,-,-,-
Cc1ccc(/C=c2/sc3n(c2=O)CCCN=3)o1,.,.,.,-,.
CCN(CC)C(=O)CSc1nnc(-c2cc(OC)cc(OC)c2)o1,-,-,-,-,-
Cc1oncc1C(=O)NC(C)C,-,-,-,-,-
O=C(O)CCn1c(SCc2cccc3ccccc23)nc2ccccc21,-,66.5,-,28.8,-
CCc1cccc(NC(=O)c2ccc(Cn3c(=O)[nH]c4ccsc4c3=O)cc2)c1,.,.,.,-,.
Cc1nnc(N2CCOCC2)c2ccccc12,-,-,-,-,-
Fc1ccc(/C=C2\CCCC3=C2NC(=S)NC3c2ccc(F)cc2)cc1 (configuration not stated),.,.,.,-,.
O=C(CS(=O)(=O)Cc1ccccc1)N1CCN(C(=O)c2ccco2)CC1,-,-,-,-,-
CCC(=O)Nc1ccccc1-c1nnn(CC(=O)N2c3ccccc3CC2C)n1 (configuration not stated),-,78,-,-,-
COc1ccc(/C=N/Nc2nc3ccccc3o2)cc1O,-,52.4,-,-,50.8
Cc1ccc(C(=O)Nc2nc(-c3ccc([N+](=O)[O-])cc3)cs2)o1,.,.,.,-,.
Cc1ccc(Cn2nnc3c(=O)n(Cc4cccc(C)c4)cnc32)cc1,-,-,2.1,-,-
Cc1cnc(NC(=O)CSc2nc3ccccc3s2)s1,-,-,-,-,-
CCOC(=O)C1C(c2cc(OC)c(O)c(OC)c2)NC(=S)NC1(O)C(F)(F)F (configuration not stated),.,.,.,36,.
COc1ccc(CNC(=O)C(CCSC)NC(=O)c2ccco2)cc1 (configuration not stated),-,-,-,-,60
CCn1c(CNc2ccc(C)cc2C)nnc1SCC(=O)N1CCCc2ccccc21,-,-,-,-,86.4
CCOC(=O)CC1=C(C(=O)OCC)C(c2cccnc2)C(C#N)=C(N)O1 (configuration not stated),-,-,-,-,56
O=[N+]([O-])c1cc(C(F)(F)F)ccc1N1CCN(S(=O)(=O)c2ccc3ccccc3c2)CC1,-,-,-,-,58
CCOP(=O)(c1ccc(N(C)C)cc1)C(O)c1c(Cl)cccc1Cl (configuration not stated),-,59,-,-,65
COc1cccc(/C(C#N)=C/c2c(-c3ccc(Cl)cc3)nc3c(C)cccn23)c1,-,70,-,-,55
COc1ccccc1C(=O)NC(CCSC)C(=O)NCC(c1ccco1)N(C)C (configuration not stated),-,67,-,-,69
CCOC(=O)Cc1cc(OC)c(OC)cc1Cc1cc(OC)c(OC)cc1CC(=O)OCC,-,-,-,-,55
SMILES,CYP2C19 act,CYP2C9 inhib,CYP2C9 activ,Measles CPE,CYP2C19 inhib
CC(=O)C1=C(C)NC(SCC(N)=O)=C(C#N)C1c1sccc1C (configuration not stated),-,-,-,-,-
CCCCn1c(SCC(=O)Nc2nnc(C)s2)nnc1-c1ccoc1C,-,80.6,-,-,-
Cc1ccc(-n2nc(C)c3c2OC(N)=C(C#N)C3c2ccc(F)cc2)cc1 (configuration not stated),-,-,-,-,-
CN(c1ccc(C(=O)NCCSCc2ccccc2)cc1)S(=O)(=O)c1ccccc1,-,68.7,-,-,-
CC1=C(C#N)C(c2ccc3ncccc3c2)C(C#N)=C(C)N1,-,69,-,-,83
Cc1ccc(CC2CC(=O)N(Cc3ccco3)C2=O)cc1 (configuration not stated),-,55.3,-,-,88.1
CC(NC(=O)COc1ccc(Br)cc1)C(=O)O (configuration not stated),-,-,-,-,-
CCOC(=O)C(C)Oc1ccc2c(-c3cccc([N+](=O)[O-])c3)cc(=O)oc2c1 (configuration not stated),.,.,.,-,.
